The record followed here is ChEMBL document CHEMBL4513216, “Probing the Open Global Health Chemical Diversity Library for Multistage-Active Starting Points for Next-Generation Antimalarials” (ACS Infect Dis, 2020).

Screen size: about 69,000 compounds; about 8,600 (12%) showed an effect of 50% or more. Only a selection was taken, and strong results are over-represented in it overall.

The test has as its system Plasmodium berghei. Put plainly: Screen against P. berghei liver stage (PbLuc), transformed with Luciferase, at 10uM. It is filed as functional, HepG2. The following applies: tested at 10 uM.
Consider `Cc1nc(C(C)C)sc1C(C)N(C)C(=O)c1ccc(=O)n(C)n1` (stereo not given), for which the INHIBITION is -19.7%.
The result for `O=C(O)C1CCCN1c1nc(-c2ccc(Cl)cc2)cc(C(F)(F)F)n1` (stereo not given) reads 26.7%.
In the case of `CCc1noc(C(C)N2CCCN(Cc3noc(C4CC4)n3)CC2)n1` (stereo not given), the INHIBITION came out at 15.7%.
To `c1cncc(CN(CCCn2ccnc2)CC2CCOC2)c1` (stereo not given) belongs 44.8%.
To `CCC(CN1CCCC1)NC(=O)C1(c2cccc(F)c2)CC1` (stereo not given) belongs 53.65%; to `CCc1ccc(CCC(=O)NCc2nnc[nH]2)cc1`, 24.5%; to `CCOc1ccc(C(=O)NCc2ccnc(N3CCCC3)c2)cn1`, 70.5%.
In the case of `N[C@@H](Cc1ccccc1)c1nnc(S(=O)(=O)Cc2cccc(Cl)c2)o1`, the INHIBITION amounted to -3.73%.
For `COc1ccc(CN2CC(O)CN(C(=O)OCC(C)C)CC2=O)cc1` (stereo not given), the INHIBITION was 15.4%.
To `CC(=O)N1CCN(C(=O)NCc2ccccc2Cn2cncn2)CC1` belongs -56.4%; to `CC(C)(NC(=O)c1ccc(-c2ccccc2F)s1)C(N)=O`, -29%.
As for `CCC(C)(CC(=O)OC)NCc1cc(C)on1` (stereo not given), the INHIBITION is reported as 56.6%.
In the case of `Cc1nn(C)c2nc(N3CCC(C(O)c4nccn4C)CC3)sc12` (stereo not given), the INHIBITION came to 12.8%.
On to `COc1ccccc1CN(Cc1cccnc1)CC1CCCO1` (stereo not given), for which the INHIBITION came to 42.6%.
For `COc1cc2cc(C(=O)NCC(=O)O)n(C)c2c(OC)c1OC`, the INHIBITION worked out at 57.3%.
The result for `Cc1nccc(CN2CC[C@H](Oc3cccc(F)c3)[C@@](C)(O)C2)n1` reads 38.7%.
Consider `Cc1cc(CN2C[C@@H]3COC[C@H](C(=O)N4CCCCO4)[C@@H]3C2)oc1C`, for which the INHIBITION was found to be 45.1%.
Regarding `Cc1ccccc1Cc1nc(CSc2nnc(N)n2C2CC2)no1`, the INHIBITION was found to be 67.8%.
`CCC(NC(=O)c1cnc(-c2cccnc2)nc1)c1ccnn1C` (stereo not given): the INHIBITION was determined as -31.4%.
Take `CCCN1CCC(NC(=O)Nc2ccc(OC)c(OC)c2)CC1`: the INHIBITION was -4.46%.
To `Cc1nc(C(=O)N2CCC(c3cc(CCO)n(C)n3)C2)co1` (stereo not given) belongs 19.3%; to `CN(C)C(=O)N1CCC2(CCCN(CCOc3ccccc3)C2)C1` (stereo not given), -44.2%.
To `Cc1cnn(CC2CCCN2C(=O)CCc2c(C)nc(C)[nH]c2=O)c1` (stereo not given) belongs -37.7%.
`O=C(NCCS(=O)(=O)N1CCN(c2ncccn2)CC1)C1CCCC1`: the INHIBITION was -33.5%.
With `Cc1nn(C)c2cnn(Cc3ccc(C(=O)N4CCN(C)CC4)o3)c12`, the INHIBITION was found to be 65.6%.
`Cc1nn(CC(=O)NCCc2ccncc2)c(=O)n1Cc1ccccc1`: the INHIBITION is recorded as -45%.
The result for `CC(C)n1nccc1CN1Cc2nccn2CC1c1ccccc1` (stereo not given) reads 7.39%.
Regarding `FC(F)Oc1ccc(CNCc2cc(Br)c3c(c2)OCO3)cc1`, the INHIBITION is 80.8%.
Take `CNC(=O)COC1COC2(CCN(c3ccc(C#N)cc3)CC2)C1` (stereo not given): the INHIBITION was determined as 64.9%.
For `COc1cc(CNCc2ccc(NC(=O)NC(C)C)cc2)cc(OC)c1`, the INHIBITION turned out to be 60%.
As for `O=C(CCN1CCCC1c1cccc(F)c1)N1CCc2sccc2C1` (stereo not given), the INHIBITION was 9.54%.
For the compound `CCOCC(O)CN1CCN(C(=O)c2ccsc2)CC1` (stereo not given), the INHIBITION came out at 43.4%.
Take `CCOc1ccc(CN(C)C(=O)c2nc(N3CCCC3)ncc2Cl)cc1`: the INHIBITION amounted to 24.8%.
With `c1csc(CN2CCc3ncnc(C4CCOC4)c3CC2)n1` (stereo not given), the INHIBITION amounted to 31.4%.
`Cc1ccc(N2CCCC(NCCS(C)(=O)=O)C2)nn1` (stereo not given): the INHIBITION is 64.4%.
To `CC(C)(C)NC(=O)NCc1cnn2ccccc12` belongs 35.2%.
To `N#Cc1ccc(CNC(=O)NCCNC(=O)C2CCCC2)c(F)c1` belongs 52.8%; to `CN1CCCCC12Cc1ccccc1CN(C(=O)c1ccccc1)C2` (stereo not given), 10.1%.
For the compound `COc1ccccc1-c1noc(CNc2ccc(F)cc2OCCO)n1`, the INHIBITION is 13.7%.
Take `O=C1NC(C(=O)NCc2cccnc2Oc2ccccc2F)CO1` (stereo not given): the INHIBITION turned out to be -12.1%.
As to `COc1ccc2cnn(CC(=O)NC3CCCC3)c(=O)c2c1OC`, the INHIBITION is reported as 40.5%.
In the case of `CNC(=O)[C@@]12CCC3(CCN(C(=O)C(C)C)CC3)[C@@H]1CN(S(C)(=O)=O)C2`, the INHIBITION stood at 26.3%.
As for `CCc1nc(C)c(C(=O)N2C[C@@H](C(=O)O)[C@H](C3CC3)C2)s1`, the INHIBITION turned out to be 63%.
Regarding `O=C(c1sccc1C1CC1)N1CCN(c2ncccn2)CC1`, the INHIBITION is recorded as 49.1%.
As for `Cc1ccnc(NCc2cn3nc(C)sc3n2)n1`, the INHIBITION amounted to 65.2%.
As to `Cc1ccc(S(=O)(=O)NCc2cccc(C(=O)N3CCCC3)c2)cc1F`, the INHIBITION is reported as -51.5%.
For the compound `O=C(NC[C@H]1OC[C@@H](NC2COC2)[C@@H]1O)c1ccccc1`, the INHIBITION was 5.58%.
For `COc1c(CNC2CCC(O)CC2)c(C(C)C)nn1C` (stereo not given), the INHIBITION came out at -18.8%.
As for `CN1CCC(Cc2noc(-c3cccc(Oc4ncccn4)c3)n2)CC1`, the INHIBITION came out at -0.529%.
Turning to `O=C(c1cnccn1)N1CCN2C[C@H](Oc3cccnc3)C[C@H]2C1`, the INHIBITION is 15.6%.
The result for `Cc1ccc(CN2C[C@H](N3CCOCC3)[C@@H]3OCCC[C@@H]32)o1` reads -22.1%; that for `CCOC(=O)C1(Cc2ccc(Cl)cc2)CCN(Cc2ncc[nH]2)CC1`, 82.1%; that for `CC(C)N1CCC(Cc2cncc(-c3ccccc3C(=O)O)n2)CC1`, 38.7%.
For the compound `Cc1cc(C)cc(CN2CCN(Cc3ccc4nonc4c3)CC2=O)c1`, the INHIBITION is recorded as 37.6%.
With `CCc1nc(CN2CCCN(C(=O)CC(F)(F)F)CC2)cs1`, the INHIBITION stood at -19.4%.
The result for `COC(=O)CCN1CCC(NC(=O)OC(C)(C)C)CC1` reads 50.2%; that for `CCc1cc(N(C)Cc2ccno2)n2nc(C)c(C)c2n1`, -2.73%; that for `COCC1c2c(cnn2CC2CC2)CCN1Cc1nccs1` (stereo not given), 7.11%.
`O=C(c1ccc(-n2cccn2)nc1)N1CCC(c2ccn[nH]2)C1` (stereo not given): the INHIBITION is 23%.
Turning to `Cc1ccc(CNC(c2cccc(F)c2)c2nccn2C)o1` (stereo not given), the INHIBITION turned out to be 24.2%.
Take `Cc1noc(C)c1CN1CCO[C@H]2CN(Cc3cccc(F)c3)C[C@H]21`: the INHIBITION is 62.9%.
Turning to `COc1ccc(-c2cc(CNc3ncnc4c3CCNCC4)no2)cc1`, the INHIBITION was 94.1%.
With `COc1cc(NC(=O)NCc2nccn2C)ccc1Br`, the INHIBITION is 50.8%.
On to `CCc1cc(N2CC(N3CCCCC3C)C2)n2nccc2n1` (stereo not given), for which the INHIBITION is reported as 12.8%.
`CCC[C@H]1CN(S(C)(=O)=O)C[C@@H]1NC(=O)Cc1ccc(OC)cc1`: the INHIBITION is listed as -26.9%.
In the case of `Cc1noc(C)c1C(=O)N1CCCCC1c1cc(C)n2ccnc2n1` (stereo not given), the INHIBITION is reported as 30.4%.
Consider `Cc1ccc(CN2CCCn3c(nc(CN4CCCC4)cc3=O)C2)s1`, for which the INHIBITION is 43.2%.
As for `Cc1ccc(CN2CCn3cc(CN(C)Cc4ccco4)nc3C2)o1`, the INHIBITION was determined as -3.16%.
As to `CCOc1cc(CNCC2CN(C3CC3)CCO2)ccc1OC` (stereo not given), the INHIBITION was 22.3%.
For the compound `CC(C)CNC(=O)c1ccc2nnc(C3CCN(S(C)(=O)=O)C3)n2c1` (stereo not given), the INHIBITION is reported as 40.9%.
As to `COCCCNC(=O)NCc1ccc(C)cc1`, the INHIBITION is 48.8%.
On to `COCCN1C(=O)CO[C@H]2CN(Cc3cccc(OC)c3F)C[C@@H]21`, for which the INHIBITION is listed as 27.8%.
Turning to `CCN1CC(C(=O)NCCc2csc(-c3ccncc3)n2)CCC1=O` (stereo not given), the INHIBITION is 1.86%.
For `Cc1nc(C(C)NCc2cc(O)c3cccc(F)c3n2)cs1` (stereo not given), the INHIBITION amounted to -2.48%.
For `Cc1ccnc(C2CCN(CCCOc3ccccc3F)C2)n1` (stereo not given), the INHIBITION is recorded as 13.5%.
As to `CC(C)(C#N)c1ccccc1CN1CCC(N2CCCC2=O)CC1`, the INHIBITION is on record as 57.7%.
As to `CC(C)CN1C(=O)C2(CCN(Cc3ccsc3)C2)c2ccccc21` (stereo not given), the INHIBITION is given as 32.2%.
To `NC(=O)C1CCCN1C1CCN(C(=O)c2ccc3c(c2)OCO3)CC1` (stereo not given) belongs 19.9%; to `COCCN1CCC(NC(=O)Nc2cccc(F)c2)C1` (stereo not given), 28.9%.
Take `CC(C)NC(=O)c1nc(Cn2c(C(F)(F)F)nc3ccccc32)no1`: the INHIBITION is 43.9%.
To `Cn1c(=O)oc2ccc(S(=O)(=O)N3CCC(c4ccccc4)C3)cc21` (stereo not given) belongs -5.26%; to `NC1(CN2CCOCC2)CCCCC1`, 8.12%.
Take `Cn1nc(C2CCCN(Cc3cccc(F)c3)C2)c2nccnc21` (stereo not given): the INHIBITION turned out to be 31.3%.
`O=C(C1CC=CC1)N1C[C@H]2CN(Cc3ccncc3)C(=O)[C@H]2C1`: the INHIBITION is on record as 56.6%.
On to `COc1ccc(C(C(=O)O)N2CCC(Cn3cccn3)CC2)c(OC)n1` (stereo not given), for which the INHIBITION was -40%.
In the case of `COc1c(CNC2CCCN(c3ncccn3)C2)c(C(C)C)nn1C` (stereo not given), the INHIBITION is on record as 42.9%.
The result for `CCOc1cccc(C(=O)N2CCCn3nc(CCC(=O)O)cc3C2)c1` reads -19%; that for `O=C(CN1CCCC(Cn2cncn2)C1)Nc1cccnc1` (stereo not given), -43.9%.
In the case of `O=C(c1cnccn1)N1CCN(Cc2csc(-c3ccccc3)n2)CC1`, the INHIBITION amounted to 59.4%.
Regarding `O=C(Nc1ccc(CC(=O)N2CCCC2)cc1)NC1CC1`, the INHIBITION is on record as 36.2%.
Consider `CN(CC1(O)CCN(c2ccccn2)C1)C(=O)Cc1ccsc1` (stereo not given), for which the INHIBITION is listed as 46%.
For the compound `Cc1cc(C)nc(C2CCN(C3CCCCC3)C2)n1` (stereo not given), the INHIBITION amounted to -36.4%.
On to `Cc1nc(C)c(CN2CCC(N(C)Cc3noc(C4CC4)n3)C2)s1` (stereo not given), for which the INHIBITION is recorded as -19.9%.
Consider `Cc1cc(CN(C)C(=O)C2CC(c3cccc(F)c3)=NO2)no1` (stereo not given), for which the INHIBITION was 7.24%.
In the case of `COCCN(C)C[C@@H]1CCC[C@@H]2CN(c3cc(OC)ncn3)C[C@@H]21`, the INHIBITION is recorded as 41.5%.
As to `Cc1cccn2c(=O)cc(CSCC(=O)Nc3nnc(C(C)C)s3)nc12`, the INHIBITION was determined as 14.7%.
In the case of `CCOC1CCN(C(=O)Nc2ccc(=O)n(C)c2)CC1`, the INHIBITION worked out at 33%.
`CCCN(Cc1cccc(OCCO)c1)Cc1ccccc1OC`: the INHIBITION is 25%.
Regarding `O=C(NCCC(O)c1ccoc1)Nc1cccs1` (stereo not given), the INHIBITION came out at 13.8%.
On to `CN(C(=O)Cn1nc(-c2ccc(F)cc2)oc1=O)c1ccccc1`, for which the INHIBITION worked out at 42.6%.
